Here are results for 20 molecules from PubChem BioAssay (NCI).

The nature of test [1]: NCI Yeast Anticancer Drug Screen. Data for the rad50 strain (AID 155).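 Further: 0% = growth of vehicle-only cultures of the same strain.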 Conditions: S. cerevisiae rad50 strain growth inhibition; at 50.0 µM; active compounds read high. In short, it runs like this:
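Yeast carrying a defined DNA repair defect were exposed to test compounds, and growth was compared with vehicle-treated controls to give percent inhibition.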

The nature of test [2]: NCI Yeast Anticancer Drug Screen. Data for the mec2-1 strain (AID 157). Conditions: S. cerevisiae mec2-1 strain, at 50.0 µM, active compounds read high. In short, it runs like this: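 Readout is yeast growth inhibition, normalised to vehicle-treated controls, in the mec2-1 strain exposed to compound.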
A short description of test [3]: NCI Yeast Anticancer Drug Screen. Data for the sgs1 mgt1 strain (AID 161).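 Further: 0% = growth of cultures given vehicle only.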 Conditions: S. cerevisiae sgs1 mgt1 strain, at 50.0 µM, active compounds read high. In short, it runs like this:
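Yeast cells carrying a defined DNA-repair defect were exposed to test compounds. Growth inhibition was measured relative to vehicle-treated controls.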

The nature of test [4]: NCI Yeast Anticancer Drug Screen. Data for the cln2 rad14 strain (AID 165).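 Further: 0% = growth equal to vehicle treated cultures.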 Conditions: S. cerevisiae cln2 rad14 strain, at 50.0 µM, active compounds read high. In short, it runs like this: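 Relative to vehicle controls, growth inhibition of compound-treated cln2 rad14 yeast was recorded.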
A short description of test [5]: NCI Yeast Anticancer Drug Screen. Data for the bub3 strain (AID 167). The settings on record: S. cerevisiae bub3 mutant strain, at 50.0 µM, active compounds read high. In short, it runs like this:
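Compounds were applied to a genetically altered yeast strain carrying a cell-cycle control defect. Growth inhibition was scored against vehicle-treated controls.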

Test [6] in a line: NCI Yeast Anticancer Drug Screen. Data for the mlh1 rad18 strain (AID 175). Conditions: S. cerevisiae mlh1 rad18 strain growth inhibition; at 50.0 µM; active compounds read high. A digest of the protocol:
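Test agents were incubated with a yeast strain of defined genotype (DNA damage repair defect). Inhibition of growth was derived by comparison with vehicle-exposed cultures.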

The structures appear in SMILES notation. The panel holds about 79,000 compounds, 15% with a hit somewhere; the sample as a whole holds those more often. A number with no mark means an inactive call. Activity calls are given as the source filed them. No stated cut-off is given here; in the data, active means growth inhibition above about 70%; inactive means the rest.

Regarding `O=C(COc1ccc(Cl)cc1)Nc1nccs1`, the growth inhibition in test [1] is 4.95%; in test [2] it was 32%; in test [3], 26.6%; in test [4], 5.7%; in test [5] it was 20.4%; in test [6] it was 21.4%.
With `CN(C)CCCCC(C#N)(c1ccccc1)c1ccccc1`, the growth inhibition in test [1] was 16.3%; in test [2] it was 18.8%; in test [3], 16.6%; in test [4], 12.7%; in test [5], 26.5%; in test [6], 38.5%.
As for `O=C1NCCN1CCCl`, the growth inhibition in test [1] was 0.7%; in test [2] it was -1.25%; in test [3], -5.15%; in test [4], 1.5%; in test [5], 1.65%; in test [6], 6.25%.
With `CCCOC(=O)COc1ccccc1`, the growth inhibition in test [1] is 10.1%; in test [2], 5.7%; in test [3], -4.3%; in test [4], -45%; in test [5], -11.4%; in test [6], 2.4%.
`NNC(=O)CC1(O)CCCCC1`: the growth inhibition in test [1] was -0.35%; in test [2], -9.2%; in test [3], 2.3%; in test [4], 0.4%; in test [5], -17.1%; in test [6], -19.8%.
In the case of `CCOC(=O)CC1=Nc2ccccc2SC1`, the growth inhibition in test [1] is -28.4%; in test [2], -31.2%; in test [3] it was -14.8%; in test [4] it was -12.8%; in test [5], -22.6%; in test [6], -28.6%.
As for `CC(=O)OCC1OC(N2C(c3ccccc3)=CC(c3ccco3)C(C#N)=C2S)C(OC(C)=O)C(OC(C)=O)C1OC(C)=O` (stereo not given), the growth inhibition in test [1] is 0.95%; in test [2], -11.2%; in test [3], 13.8%; in test [4], 12.7%; in test [5], 2.05%; in test [6] it was 27.2%.
Take `Cc1noc(NS(=O)(=O)c2ccc(NC(=S)/N=C/C(C(=O)c3ccccc3)=C(\O)c3ccccc3)cc2)c1C`: the growth inhibition in test [1] was 10.7%; in test [2], 0.55%; in test [3], 18.7%; in test [4] it was -7.4%; in test [5], -5.15%; in test [6] it was 13.7%.
As to `CC(=O)Cc1ccc2[nH]c(C)cc(=O)c2c1`, the growth inhibition is -2.15% in test [1]; 5.25% in test [2]; -0.2% in test [3]; -34.4% in test [4]; -7.15% in test [5]; 4.55% in test [6].
Consider `O=[N+]([O-])c1cc(Br)ccc1N1CCCC1`, for which the growth inhibition in test [1] is -8.7%; in test [2] it was 4.2%; in test [3] it was 4.05%; in test [4], -11.7%; in test [5] it was -2.3%; in test [6] it was -6.85%.
On to `Cc1cc[n+](C(C)CCC(C)[n+]2ccc(C)cc2)cc1` (stereo not given), for which the growth inhibition is 25.2% in test [1]; 20.5% in test [2]; 42.5% in test [3]; 27% in test [4]; 14.2% in test [5]; 11.8% in test [6].
Take `O=[N+]([O-])c1ccc(S(=O)(=O)c2ccc(N=Cc3ccc(C=Nc4ccc(S(=O)(=O)c5ccc([N+](=O)[O-])cc5)cc4)cc3)cc2)cc1`: the growth inhibition was 6.85% in test [1]; 3.25% in test [2]; 1.15% in test [3]; -5.45% in test [4]; -4.55% in test [5]; -5.85% in test [6].
Regarding `OC(C/C(=N\Nc1ccccc1)c1ccc(F)cc1)(C(F)(F)F)C(F)(F)F`, the growth inhibition in test [1] was 98.3% (active); in test [2], 98.8% (active); in test [3], 98.5% (active); in test [4] it was 97.8% (active); in test [5], 98.3% (active); in test [6] it was 98.6% (active).
With `N.N.N.N.N.O=S(=O)([O-])S(=O)(=O)[O-].[Co+3]`, the growth inhibition in test [1] is 9.15%; in test [2], 16.4%; in test [3] it was 13%; in test [4] it was 23.2%; in test [5] it was -2.05%; in test [6], -9%.
Take `CN1C(=O)c2ccccc2CC12c1ccccc1C(=O)N2C` (stereo not given): the growth inhibition was 2.8% in test [1]; -13.6% in test [2]; 22.9% in test [3]; -0.55% in test [4]; 15.9% in test [5]; 4.45% in test [6].
Consider `CC(=O)OC1CCC2(C)C(CCC3C2CCC2(C)C3CCC2C(C)(C)O)C1` (stereo not given), for which the growth inhibition in test [1] is -2.2%; in test [2], 0.3%; in test [3], -16.4%; in test [4] it was -9.15%; in test [5], -2.45%; in test [6], 20.6%.
`CCC1c2c(cc(=O)[nH]c2O)C(=O)N1C` (stereo not given): the growth inhibition is 9.5% in test [1]; -4.75% in test [2]; 3.95% in test [3]; -9.15% in test [4]; -0.8% in test [5]; 0.55% in test [6].
In the case of `O=C(Oc1ccc(C(=O)c2ccc(C(=O)c3ccc(OC(=O)c4cccc(Br)c4)cc3)cc2)cc1)c1cccc(Br)c1`, the growth inhibition is 11.2% in test [1]; 7.15% in test [2]; -10.7% in test [3]; -2.35% in test [4]; 2.65% in test [5]; 2.15% in test [6].
Consider `N#C/C(=C\N1CC(=O)NC1=S)c1nc2ccccc2s1`, for which the growth inhibition in test [1] is 4.75%; in test [2], 8.45%; in test [3], -6.05%; in test [4], 23.3%; in test [5], 24.9%; in test [6], 19.2%.
For `CCc1[nH]c(=O)c2oc3cc4ccccc4cc3c2c1C(=O)O`, the growth inhibition in test [1] is -43.9%; in test [2], -35.5%; in test [3], -55.6%; in test [4] it was -29.4%; in test [5], -17.8%; in test [6], -70.3%.
